Source: PubChem BioAssay AID1159580 (chemical genetic matrix, 2015)
Several values for one entry are separate records, joined by “and”; a condition that tells them apart may be missing. Identical values can stand only once. Hit rate of the full screen: of about 5,500 compounds, about 2,000 (36%) were called active. About 18% were inconclusive and are not listed. Rule as the data show it: active = normalized growth mostly below about 0.91 (no sharp cut-off); inconclusive = no clear call, values can overlap the other calls; inactive = mostly above about 0.92. The list shows a part of the results.

Assay: chemical genetic growth profiling, strain panel (AID 1159580);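 also: tested at 20 µM; growth read once vehicle control cultures reached saturation at 30 °C; 1 = growth at the plate median or of vehicle wells; lower values mean less growth of the strain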
Settings: S. cerevisiae deletion strains, growth OD

Measured: normalized growth

Cc1occc(=O)c1O
inactive: locus YAL021C, strain ccr4, active compounds read low 0.964 | locus YAL026C, strain drs2, active compounds read low 0.972 | locus YAL030W, strain snc1, active compounds read low 0.949 | locus YBL061C, strain skt5, active compounds read low 0.969 | locus YBR009C, strain hhf1, active compounds read low 0.984 | locus YBR021W, strain FUR4, active compounds read low 1 | locus YBR023C, strain chs3, active compounds read low 0.976 | locus YBR171W, strain sec66, active compounds read low 0.975 | locus YBR229C, strain ROT2, active compounds read low 1 | locus YBR231C, strain swc5, active compounds read low 0.964 | locus YBR279W, strain paf1, active compounds read low 0.944 | locus YCL011C, strain gbp2, active compounds read low 0.956 | locus YCL016C, strain dcc1, active compounds read low 0.978 | locus YCL029C, strain bik1, active compounds read low 1.02 | locus YCL061C, strain MRC1, active compounds read low 0.987 | locus YCL069W, strain vba3, active compounds read low 0.978 | locus YCR088W, strain abp1, active compounds read low 0.965 | locus YDL005C, strain med2, active compounds read low 0.967 | locus YDL035C, strain GPR1, active compounds read low 1.01 | locus YDL040C, strain nat1, active compounds read low 0.971 | locus YDL074C, strain BRE1, active compounds read low 1.01 | locus YDL101C, strain DUN1, active compounds read low 1.01 | locus YDL185W, strain tfp1, active compounds read low 1.01 | locus YDL192W, strain arf1, active compounds read low 1.02 | locus YDR001C, strain nth1, active compounds read low 0.953 | locus YDR069C, strain doa4, active compounds read low 1 | locus YDR101C, strain arx1, active compounds read low 0.991 | locus YDR137W, strain rgp1, active compounds read low 0.945 | locus YDR159W, strain sac3, active compounds read low 0.971 | locus YDR162C, strain NBP2, active compounds read low 1.02 | locus YDR195W, strain ref2 0.953 | locus YDR297W, strain sur2, active compounds read low 0.971 | locus YDR318W, strain mcm21, active compounds read low 1.02 | locus YDR334W, strain swr1, active compounds read low 0.929 | locus YDR335W, strain msn5, active compounds read low 0.964 | locus YDR388W, active compounds read low 1.01 | locus YDR392W, strain spt3, active compounds read low 0.917 | locus YDR502C, strain sam2, active compounds read low 0.999 | locus YEL003W, strain gim4, active compounds read low 0.956 | locus YEL037C, strain rad23, active compounds read low 0.961 | locus YEL061C, strain CIN8 (second series), active compounds read low 0.953 | locus YEL061C, strain CIN8, active compounds read low 1 | locus YER015W, strain faa2, active compounds read low 0.964 | locus YER016W, strain bim1, active compounds read low 0.958 | locus YER110C, active compounds read low 1.01 | locus YER111C, strain swi4, active compounds read low 0.966 | locus YER155C, strain BEM2 (second series), active compounds read low 0.97 | locus YER155C, strain BEM2, active compounds read low 0.993 | locus YER167W, strain BCK2, active compounds read low 0.995 | locus YFR010W, strain ubp6, active compounds read low 0.96 | locus YGL078C, strain dbp3, active compounds read low 1.03 | locus YGL086W, strain mad1, active compounds read low 0.982 | locus YGL167C, strain pmr1, active compounds read low 0.961 | locus YGL173C, strain kem1, active compounds read low 0.957 | locus YGL227W, strain vid30, active compounds read low 0.966 | locus YGL240W, strain doc1, active compounds read low 0.971 | locus YGL248W, strain PDE1, active compounds read low 1.01 | locus YGL253W, strain hxk2, active compounds read low 0.974 | locus YGR135W, strain pre9, active compounds read low 1.03 | locus YGR252W, strain gcn5, active compounds read low 1.08 | locus YHR013C, strain ard1, active compounds read low 0.947 | locus YHR027C, strain rpn1, active compounds read low 0.979 | locus YHR030C, strain SLT2, active compounds read low 1.01 and 1.04 | locus YHR079C, strain IRE1 (second series), active compounds read low 1.01 | locus YHR079C, strain IRE1, active compounds read low 1.03 | locus YHR094C, strain hxt1, active compounds read low 1.01 | locus YHR129C, strain ARP1, active compounds read low 1.01 | locus YHR142W, strain chs7, active compounds read low 0.919 | locus YHR200W, strain rpn10, active compounds read low 1.01 | locus YIL066C, strain RNR3, active compounds read low 1.01 | locus YIL073C, strain SPO22, active compounds read low 1.06 | locus YIL125W, strain kgd1, active compounds read low 1.02 | locus YIR030C, strain dcg1, active compounds read low 1 | locus YJL092W, strain hpr5, active compounds read low 0.976 | locus YJL095W, strain BCK1 (second series), active compounds read low 0.962 | locus YJL095W, strain BCK1, active compounds read low 1.01 and 1.02 | locus YJL115W, strain asf1, active compounds read low 0.95 | locus YJL129C, strain trk1, active compounds read low 0.95 | locus YJL134W, strain LCB3, active compounds read low 1.01 | locus YJL154C, strain vps35, active compounds read low 0.953 | locus YJL164C, strain tpk1, active compounds read low 0.969 | locus YJL166W, strain qcr8, active compounds read low 0.953 | locus YJL168C, strain set2, active compounds read low 0.999 | locus YJL187C, strain SWE1 (second series), active compounds read low 1.01 | locus YJL187C, strain SWE1, active compounds read low 0.977 | locus YJR043C, strain POL32, active compounds read low 1.01 | locus YJR066W, strain TOR1, active compounds read low 0.991
